According to PubChem BioAssay AID1159580 (chemical genetic matrix, 2015):
The whole screen tested about 5,500 compounds, of which about 2,000 (36%) were called active. About 18% were inconclusive and are not listed. Rule as the data show it: active = normalized growth mostly below about 0.91 (no sharp cut-off); inconclusive = no clear call, values can overlap the other calls; inactive = mostly above about 0.92. This is one part of the list.

Assay: chemical genetic growth profiling, strain panel (AID 1159580);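 also: tested at 20 µM; growth read once vehicle control cultures reached saturation at 30 °C; 1 = growth at the plate median or of vehicle wells; lower values mean less growth of the strain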
Conditions: S. cerevisiae deletion strains, growth OD

Measured: normalized growth

OC(CCN1CCCCC1)(c1ccccc1)C1CC2C=CC1C2 (centres undefined)
inactive: locus YAL021C, strain ccr4, hits give low values 1.01 | locus YAL026C, strain drs2, hits give low values 1 | locus YAL030W, strain snc1, hits give low values 1.02 | locus YBL061C, strain skt5, hits give low values 1.02 | locus YBR009C, strain hhf1, hits give low values 0.985 | locus YBR023C, strain chs3, hits give low values 0.999 | locus YBR171W, strain sec66, hits give low values 1 | locus YBR231C, strain swc5, hits give low values 0.999 | locus YBR279W, strain paf1, hits give low values 0.99 | locus YCL011C, strain gbp2, hits give low values 1.01 | locus YCL016C, strain dcc1, hits give low values 1.04 | locus YCL061C, strain MRC1, hits give low values 0.996 | locus YCL069W, strain vba3, hits give low values 0.977 | locus YCR088W, strain abp1, hits give low values 1 | locus YDL005C, strain med2, hits give low values 1 | locus YDL040C, strain nat1, hits give low values 1 | locus YDR001C, strain nth1, hits give low values 0.997 | locus YDR069C, strain doa4, hits give low values 1.02 | locus YDR137W, strain rgp1, hits give low values 1.01 | locus YDR159W, strain sac3, hits give low values 0.992 | locus YDR195W, strain ref2 1.01 | locus YDR297W, strain sur2, hits give low values 1 | locus YDR334W, strain swr1, hits give low values 0.965 | locus YDR335W, strain msn5, hits give low values 1 | locus YDR392W, strain spt3, hits give low values 1.03 | locus YEL003W, strain gim4, hits give low values 0.993 | locus YEL037C, strain rad23, hits give low values 0.988 | locus YEL061C, strain CIN8 (second series), hits give low values 0.983 | locus YER015W, strain faa2, hits give low values 1 | locus YER016W, strain bim1, hits give low values 1.03 | locus YER111C, strain swi4, hits give low values 1 | locus YER155C, strain BEM2 (second series), hits give low values 1.01 | locus YFR010W, strain ubp6, hits give low values 0.966 | locus YGL167C, strain pmr1, hits give low values 1 | locus YGL173C, strain kem1, hits give low values 1.01 | locus YGL227W, strain vid30, hits give low values 0.989 | locus YGL240W, strain doc1, hits give low values 0.994 | locus YGL253W, strain hxk2, hits give low values 1.01 | locus YHR013C, strain ard1, hits give low values 1.03 | locus YHR027C, strain rpn1, hits give low values 0.991 | locus YHR030C, strain SLT2, hits give low values 0.977 | locus YHR079C, strain IRE1, hits give low values 0.996 | locus YHR142W, strain chs7, hits give low values 1 | locus YJL092W, strain hpr5, hits give low values 1.01 | locus YJL095W, strain BCK1 (second series), hits give low values 1 | locus YJL095W, strain BCK1, hits give low values 0.996 | locus YJL115W, strain asf1, hits give low values 0.984 | locus YJL129C, strain trk1, hits give low values 0.987 | locus YJL154C, strain vps35, hits give low values 0.987 | locus YJL164C, strain tpk1, hits give low values 0.997 | locus YJL166W, strain qcr8, hits give low values 0.982 | locus YJR066W, strain TOR1, hits give low values 0.935 | locus YKL160W, strain elf1, hits give low values 1.03 | locus YKR026C, strain gcn3, hits give low values 0.987 | locus YKR091W, strain srl3, hits give low values 1 | locus YLL001W, strain dnm1, hits give low values 0.993 | locus YLL026W, hits give low values 0.997 | locus YLL041C, strain sdh2, hits give low values 1.03 | locus YLR027C, strain aat2, hits give low values 1 | locus YLR113W, strain HOG1, hits give low values 0.987 | locus YLR221C, strain rsa3, hits give low values 0.993 | locus YLR258W, strain gsy2, hits give low values 0.998 | locus YLR262C, strain YPT6 (second series), hits give low values 0.984 | locus YLR320W, strain mms22, hits give low values 0.979 | locus YLR342W, strain FKS1, hits give low values 1.01 | locus YLR357W, strain rsc2, hits give low values 0.995 | locus YLR370C, strain arc18, hits give low values 1.01 | locus YLR384C, strain iki3, hits give low values 1.01 | locus YML120C, strain ndi1, hits give low values 0.981 | locus YMR058W, strain fet3, hits give low values 1 | locus YMR125W, strain sto1, hits give low values 0.985 | locus YMR129W, hits give low values 1 | locus YMR205C, strain PFK2, hits give low values 1.01 | locus YMR231W, strain pep5, hits give low values 0.995 | locus YNL071W, strain lat1, hits give low values 0.985 | locus YNL183C, strain NPR1, hits give low values 0.951 | locus YNL209W, strain ssb2, hits give low values 0.995 | locus YNL248C, strain rpa49, hits give low values 1 | locus YNL322C, strain KRE1 (second series), hits give low values 0.995 | locus YNR049C, strain mso1, hits give low values 1.01 | locus YOR001W, strain rrp6, hits give low values 0.949 | locus YOR070C, strain gyp1, hits give low values 0.989 | locus YOR080W, strain dia2, hits give low values 1 | locus YOR083W, strain WHI5, hits give low values 1.03 | locus YOR106W, strain vam3, hits give low values 0.995 | locus YOR231W, strain MKK1, hits give low values 0.991 | locus YOR265W, strain rbl2, hits give low values 1.01 | locus YOR270C, strain vph1, hits give low values 0.929 | locus YOR290C, strain snf2, hits give low values 1.06 | locus YPL051W, strain arl3, hits give low values 1.01 | locus YPL078C, strain atp4, hits give low values 1.02 | locus YPL106C, strain sse1, hits give low values 1.05 | locus YPL240C, strain hsp82, hits give low values 0.982 | locus YPL256C, strain CLN2, hits give low values 0.978
